# According to the supplement of paper PMC6555819:
# Columns and labels:
# Assay in all cases: PBM binding z-score (relative to random genomic background probes); higher = stronger binding; sequences stand for … in GC…GCGATTGACAGCGTAGAATGAAGG
# [1] = system: RARb homodimer (NR concentration 270 nM)
# How it was run: (§1)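 For binding z-scores, the reference was random background probes on custom Agilent 4×180K protein-binding microarrays. These arrays were incubated 1 h with ligand-free nuclear receptor dimers in PBS pH 7.4, 2% milk, 0.02% Triton X-100, 1 mM DTT, 0.2 mg/mL BSA and 0.4 mg/ml salmon testes DNA. Fluorescence was scanned after antibody detection of each partner (one per run) and regression-normalized.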
# [2] = system: RARg:RXRa (NR concentration 270 nM, RXRa partner concentration 90 nM)
# How it was run: as §1
# [3] = system: RARg homodimer (NR concentration 270 nM)
# How it was run: as §1
# [4] = system: RXRa DBDmut IVT, anti-RXR (DBD mutation: RXRa K156A/R161A, NR concentration 90 nM)
# How it was run: as §1
# [5] = system: RXRa homodimer (NR concentration 180 nM)
# How it was run: as §1
# [6] = system: THRa:RXRa (NR concentration 90 nM, RXRa partner concentration 90 nM)
# How it was run: as §1
# [7] = system: THRa homodimer (NR concentration 90 nM)
# How it was run: as §1
# [8] = system: VDR homodimer (NR concentration 270 nM)
# How it was run: as §1
Sequence,PBM binding z-score [1],PBM binding z-score [2],PBM binding z-score [3],PBM binding z-score [4],PBM binding z-score [5],PBM binding z-score [6],PBM binding z-score [7],PBM binding z-score [8]
TCTTGTAGATCAAAGGTTAAAAAAGCCGAAGCCT,1.22,1.79,0.557,0.941,3.35,1.44,-0.334,0.177
AGAATGAGGTTATACGTAGATCCGGGAAGAAAGT,0.443,1.39,0.944,1.78,1.82,1.94,0.512,0.912
CCAGACAGGTGAGAAGGTAACTCGGCCTCGATTA,0.583,0.465,0.269,0.0522,0.351,0.364,0.256,-0.0946
ATCGAAAGTTCGAGGTGAGTATAGAGAAAGGGAA,1.28,1.69,2.19,1.85,1.41,1.7,0.158,1.09
AATACAGGGTCATCGTGGGCCAGAGTACGCACAG,3.78,5.59,4.97,3.19,6.45,4.44,1.46,3.9
CGTCCAAGGTCAGCAGGTCTGTGAAAGCGACGTG,3.23,5.26,6.07,2.62,3.69,3.45,1.82,1.65
CCTCGGAGGACAACAGGGGGTCAGAGCTGCCAGA,3.52,4.25,3.49,0.19,3.24,3.27,1.04,1.28
TCATATTGGTAATACAGGTGAAAGTCGGCATCTA,0.667,0.388,0.332,1.69,0.917,0.669,0.437,0.279
GCTAGCAGGCCCTTTGGGTCACTCAATGACGGGC,1.29,0.49,0.718,-0.714,0.498,1.67,0.25,-0.37
TCTTGTAGATCAAAGGTTAAGAAAGCCGAAGCCT,1.36,1.68,0.776,0.652,3.27,1.27,-0.357,-0.0957
GCAGACAGGTGAAACGGAGGTAACTCAGGGTGGC,0.345,1.4,0.25,-0.66,0.757,1.83,-0.0224,-0.566
TCAGACGGGTGAAGGTAACTCAGGTACGCAGTCG,0.122,0.19,0.0578,0.65,0.866,1.28,-0.229,-0.187
GCATATAGGTAATACAAGGTGGAAGTCCGATTGT,-0.533,0.279,0.315,0.235,0.566,2.03,-0.457,-0.109
ATCTCTAGATAAAGTTCAGTGAAAGATCGATAGA,1.84,1.4,2.06,0.839,0.79,0.243,-0.14,1.66
ATCTCTAGGTAACAAGTTCACTGAAAGAGAGGAC,2.61,2.27,2.04,1.69,1.87,2.12,1.03,3.99
ATCTCTAGGTAAAGTTCAGTGGAAGATCGATAGA,2.55,2.03,2.47,1.74,1.11,1.3,0.319,2.23
TCATATAGGTAAAGGAGAAAGTCGAACGATATGA,-0.643,0.547,0.358,0.825,0.676,-0.227,-0.866,-0.11
CGTCCAAGGTCAAAGGTCTGTGAAGAGATGACGG,4.1,6.32,6.12,4.3,6.84,4.04,2.11,3.09
AGAATGAGGTTAAGATCAGGGAAACAGAATACAT,0.9,2.17,1.52,0.973,2.58,2.67,0.768,0.379

Sequence,PBM binding z-score [1],PBM binding z-score [2],PBM binding z-score [3],PBM binding z-score [4],PBM binding z-score [5],PBM binding z-score [6],PBM binding z-score [7],PBM binding z-score [8]
TCTTCTAGATCAAGCAGGTTAAGAAAGCCTGAGT,0.111,0.248,-0.0717,0.841,0.526,0.295,-0.392,0.0619
ACTATTAGTTGACGTAGGGCAACCGATACGACGC,0.993,0.445,0.82,0.582,0.328,0.925,-0.0539,0.159
TAGCCTAGGTCTGATCGGGCCAGTATACGCTATA,-0.807,-0.244,-0.187,-1.28,-0.358,0.71,-0.845,-0.912
TTACCAAGGTGAAGGTCGTTAATCCCTCTGTAGA,1.62,1.07,0.814,-0.0664,1.54,2.22,0.878,0.939
CAAACTAGGTCACGGTCAAAGTCGGTTTGTGCCA,4.62,4.99,5.89,2.12,3.82,3.94,2.34,1.7
GCTGCTAGGTCAACTGATGGTCTGCTAAAGCTCG,3.12,4.34,4.87,1.78,2.91,2.83,1.02,-0.264
CCAGACAGGGGAGAAGGTAACTCAGCCTCGATTA,-0.0846,-0.296,-0.226,0.218,-0.357,-0.218,-0.17,-0.316
TCCCGGAGGACACGAAGGTCAGAGCTTTCCAGAG,3.55,3.07,3.74,0.527,1.59,2.83,1.17,1.11
ATCGAAAGGTCGTGAGGTGAGTAAACAGAAAGGC,2.71,4.68,4.11,1.25,4.91,3.31,1.1,0.838
ATAATGAGGTTATTAAGATCAGGGAATTGCGGTC,0.912,1.39,1.21,2.09,1.88,2.3,0.964,1.8
CCGACTGGGGCACGGTTACCATAACGCACAGCCA,0.696,0.548,1.13,-1.14,0.163,-0.214,-0.521,-0.442
TCTATGAGTTGATTAGGGCAACCGAAACAGCGGA,0.553,0.54,0.536,1.45,0.681,0.857,-0.131,0.333
TCTATTATTTGAAGGGCAACCGACGAGTCCGTTT,1.34,0.739,0.634,2.12,0.997,0.552,0.572,2.12
AGAATTAGGTTAAGATCAGGGAAACAGAATACAT,0.701,1.04,1.09,-0.0806,0.853,1.35,0.656,0.432
CCGGCTGGGGCAGAAAGGTTACCATACCATCCGG,2.18,1.68,1.35,-1.28,1.74,0.969,-0.459,-0.229
AGAATGCGGTTACCAAAGATCAGGGAAACGCTTG,-0.737,0.095,0.185,-0.735,0.309,-0.323,-1.27,-1.02
CTCGAAGGGTCGGTTGAGGTGAGTATACGGATAA,1.41,1.55,1.56,0.489,1.17,4.74,1.49,0.596
GCGACTGGGGCATCAGCAGGTTACAATAACTTAA,0.719,0.817,0.522,-0.00722,0.334,0.895,0.0253,-0.0954
CCAGACAGATGAAAGGTAACTCAGTCTGGTACGC,0.123,0.253,0.272,-0.0479,0.612,0.108,-0.299,0.123
